Data taken from PubChem BioAssay (Tox21).
Records with an inconclusive call do not appear. Active and inactive are the calls of the source. Calls come from the whole dose curve; as a rule, active = well fitted inhibition curve with a large enough effect in the signal ratio in the repeat runs (not every such curve was filed as active); inconclusive = weak or mixed curves, or effect the other way; inactive = no such curve, though single readings can be large or run the other way; the % refers to the signal ratio.

target: Bile acid receptor (Homo sapiens) (UniProt Q96RI1); assay: qHTS assay to identify small molecule antagonists of the farnesoid-X-receptor (FXR) signaling pathway (AID 743217); conditions: HEK293T FXR-UAS-bla, beta-lactamase ratio, CDCA-stimulated, 16 h; series mostly up to 62.6 µM; activity change, negative = inhibition: at the top concentration
Sequence (Q96RI1 whole entry, looked up): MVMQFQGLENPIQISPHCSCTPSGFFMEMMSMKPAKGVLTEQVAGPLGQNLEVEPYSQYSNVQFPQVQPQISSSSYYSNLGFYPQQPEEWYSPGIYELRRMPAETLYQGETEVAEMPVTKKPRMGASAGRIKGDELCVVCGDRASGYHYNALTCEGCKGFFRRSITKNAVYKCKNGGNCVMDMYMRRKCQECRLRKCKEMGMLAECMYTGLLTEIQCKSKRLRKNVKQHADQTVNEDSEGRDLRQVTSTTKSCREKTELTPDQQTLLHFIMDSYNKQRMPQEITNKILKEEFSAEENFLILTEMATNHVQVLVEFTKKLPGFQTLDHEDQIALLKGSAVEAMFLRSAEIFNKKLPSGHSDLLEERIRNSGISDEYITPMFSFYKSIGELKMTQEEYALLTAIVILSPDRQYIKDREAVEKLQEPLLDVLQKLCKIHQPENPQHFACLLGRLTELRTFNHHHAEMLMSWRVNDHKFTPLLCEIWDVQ
Text: U.S. Tox21 Program National Center for Advancing Translational Sciences [NCATS] NIH Chemical Genomics Center [NCGC] U.S. Environmental Protection Agency [EPA] National Institutes of Environmental Health Sciences [NIEHS] National Toxicology Program [NTP] U.S. Food and Drug Administration [FDA] Tox21 Assay Overview: The farnesoid-X-receptor (FXR), a nuclear hormone receptor, is highly expressed in liver, intestine, kidney and adrenal cortex. Natural ligands of FXR are the bile acids (Cholic acid, Chenodeoxy cholic acid etc). FXR is an important regulator of diverse metabolic pathways, including the bile acid homeostasis, lipid and glucose metabolisms. FXR regulates the expression of target genes by binding either as a monomer or as a heterodimer with the retinoid X receptor (RXR). Numerous studies have reported that FXR exerts protective function during cholestasis, diabetes, liver regeneration, and cancer. To identify compounds that inhibit FXR signaling, GeneBLAzer FXR-UAS-bla HEK 293T cell line (Invitrogen, Carlsbad, CA) containing a beta-lactamase reporter gene under the control of a UAS response element was used to screen the Tox21 10K compound library.
Tox21 Assay Protocol Summary: FXR-bla cells were dispensed at 5000 cells/5uL/well in 1536-well black wall/clear bottom plates using a Multidrop Combi (Thermo Fisher Scientific, Waltham, MA) dispenser. After the assay plates were incubated at 37C and 5% CO2 for 5 h, 23 nL of compounds dissolved in DMSO, positive controls or DMSO only was transferred to the assay plate by a Pintool station (Kalypsys, San Diego, CA), followed by addition of 1 uL Chenodeoxycholic acid (50 uM, final concentration in the wells). The assay plates were incubated at 37C for 16 h. After 1 uL of LiveBLAzerTM B/G FRET substrate was added using a Bioraptr Flying Reagent Dispenser (FRD) workstation (Beckman Coulter, Indianapolis, IN), the plates were incubated at room temperature for 2 h, and fluorescence intensity was measured by an Envision plate reader (PerkinElmer, Shelton, CT).
% is set by controls: 0 for no effect and ±100 for the full control effect.

SMILES | activity change, negative = inhibition
CC[C@@]1(c2ccccc2)NC(=O)N(C)C1=O | 2.87% (inactive)
CC(C)C(=O)Nc1cccc(C2CN3CCSC3=N2)c1 (stereo not given) | -10.1% (inactive)
CCN1CCN(C(=O)N[C@@H](C(=O)N[C@@H]2C(=O)N3[C@@H]2SC(C)(C)[C@H]3C(=O)O)c2ccccc2)C(=O)C1=O | 0.537% (inactive)
C/C(=N\O)c1ccc(OCC(=O)N2CCCCC2)cc1 | 2.12% (inactive)
CCOC(=O)CC | 0.807% (inactive)
OCCC(F)(F)C(F)(F)C(F)(F)C(F)(F)C(F)(F)C(F)(F)F | 3.84% (inactive)
COC(=O)c1ccc(C(=O)O)cc1 | -2.71% (inactive)
CCCC(C)C(O)CC (stereo not given) | 2.68% (inactive)
C=CCCCCCCCCOC(C)=O | -0.147% (inactive)
COC(C)(C)CC(C)=O | 0.0611% (inactive)
CCCCCC(=O)CC | -0.495% [at 81.1 µM] (inactive)
CC(=O)/C=C/C=C1/C2CCC(C2)C1(C)C (stereo not given) | 7.82% (inactive)
Cc1cc(O)c(Cl)cc1C | -9.11% (inactive)
CCCCCCC(O)CO (stereo not given) | -4.94% (inactive)
CC(=O)SCC(CC(=O)c1ccc(C)cc1)C(=O)O (stereo not given) | 2.78% (inactive)
C=CCOC(=O)CCCCCCCC | 0.55% [at 81.1 µM] (inactive)
O=C(O)P(=O)(O)O | 6.84% (inactive)
NS(=O)(=O)c1cc2c(cc1C(F)(F)F)NCNS2(=O)=O | -16.6% (inactive)
C=CCON/C(CCC)=C1\C(=O)CC(C)(C)C(C(=O)OC)=C1O | 2.96% (inactive)
CCCCC(CC)CCC(CC(C)C)OS(=O)(=O)O (stereo not given) | 0.383% (inactive)

SMILES | activity change, negative = inhibition
CC[N+](C)(CC)CC | 2.75% (inactive)
CCCCCCCCCCCCCCBr | -5.37% [at 81.1 µM] (inactive)
CCCCCCCCS(=O)(=O)O | 1% [at 81.1 µM] (inactive)
C/C=C(\C)C=O | -4.25% [at 81.1 µM] (inactive)
CCCC[O][Al]([O]CCCC)[O]CCCC | 0.631% (inactive)
C=CC(=O)OCC[N+](C)(C)C | 0.647% [at 81.1 µM] (inactive)
COC(=O)c1ccc(NC(C)=O)cc1OC | -1.1% (inactive)
CC(=O)O[C@@H]1CC2C3CCc4cc(OC(=O)c5ccccc5)ccc4C3CCC2(C)[C@H]1OC(C)=O (stereo not given in full) | 2.36% (inactive)
CCCCC(CC)COC(=O)CC#N (stereo not given) | -8.71% (inactive)
COC(=O)N/N=C/c1c[n+]([O-])c2ccccc2[n+]1[O-] | -10.9% (inactive)
O=C(O)COc1ccc2ccccc2c1 | 3.28% (inactive)
Cc1ccccc1OCC(=O)O | 3.03% (inactive)
COCc1nnc(-c2ccc[n+]([O-])c2)n1-c1c(Cl)c(Cl)cc2[nH]c(=O)c(=O)[nH]c12 | -3.76% (inactive)
O=C(O)CCC(=O)Nc1ccc(S(=O)(=O)Nc2nccs2)cc1 | -4.57% (inactive)
CC(C)C[P+](C)(CC(C)C)CC(C)C | 4.04% [at 81.1 µM] (inactive)
CC1(C)CC(N)CC(C)(C)N1 | 0.491% (inactive)
Cc1ccc(N)nc1 | 0.819% (inactive)
CCCCc1ccc(Cl)cc1 | 0.587% (inactive)
CCCCCCC(=O)c1ccccc1 | -4.61% (inactive)
c1coc(Cn2cccc2)c1 | 1.74% (inactive)
